Results published in PubChem BioAssay (NCI).
This is part of a sample that, as a whole, favours compounds with a hit. Of some 83,000 tested, about 20% had one in any assay.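 Single-concentration screen, 48 h exposure, 96-well plates. Endpoint: percent growth. Below 10 = active.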 Active and inactive are the calls of the source.

What was measured:
Assay in all cases: NCI-60 one-dose screen, 48 h (100 = growth as untreated, 0 = no growth, -100 = all killed)
Settings in all cases: 10 µM unless noted
DU-145 prostate = tested on: DU-145 prostate
K-562 leukemia = tested on: K-562 leukemia
MALME-3M melanoma = tested on: MALME-3M melanoma
MDA-MB-231 breast = tested on: MDA-MB-231 breast
RXF 393 renal = tested on: RXF 393 renal
SF-268 CNS = tested on: SF-268 CNS
SF-295 CNS = tested on: SF-295 CNS
SF-539 CNS = tested on: SF-539 CNS
UACC-257 melanoma = tested on: UACC-257 melanoma
M14 melanoma = tested on: M14 melanoma
HCT-15 colon = tested on: HCT-15 colon
HT29 colon = tested on: HT29 colon
SNB-75 CNS = tested on: SNB-75 CNS
SNB-19 CNS = tested on: SNB-19 CNS
U251 CNS = tested on: U251 CNS
PC-3 prostate = tested on: PC-3 prostate
SK-MEL-5 melanoma = tested on: SK-MEL-5 melanoma
UACC-62 melanoma = tested on: UACC-62 melanoma
LOX IMVI melanoma = tested on: LOX IMVI melanoma
SK-MEL-28 melanoma = tested on: SK-MEL-28 melanoma

Measured: growth

COc1cc2c(cc1OC)-c1ccc3cc4c(cc3c1N(CCCn1ccnc1)C2)OCO4
inactive: DU-145 prostate 39.6% | K-562 leukemia 20.4% | MALME-3M melanoma 47.8% | MDA-MB-231 breast 56.7% | RXF 393 renal 57.8% | SF-268 CNS 34.4% | SF-295 CNS 27.7% | SF-539 CNS 13.3% | UACC-257 melanoma 52.8% | M14 melanoma 27.1% | HCT-15 colon 95.7% | HT29 colon 27.6% | SNB-75 CNS 13.2% | SNB-19 CNS 17.2% | PC-3 prostate 37.6% | SK-MEL-28 melanoma 59.2%
active: U251 CNS -6.84% | SK-MEL-5 melanoma 8.78% | UACC-62 melanoma -20.4% | LOX IMVI melanoma 1.62%

CCn1c(Sc2nnc(Nc3ccccc3)s2)nc2c1c(=O)n(C)c(=O)n2C
inactive: DU-145 prostate 113% | K-562 leukemia 114% | MALME-3M melanoma 94.9% | MDA-MB-231 breast 97.8% | RXF 393 renal 91.4% | SF-268 CNS 103% | SF-295 CNS 91.9% | SF-539 CNS 96.2% | UACC-257 melanoma 97.4% | M14 melanoma 104% | HCT-15 colon 97.6% | HT29 colon 137% | SNB-75 CNS 101% | SNB-19 CNS 95% | U251 CNS 103% | PC-3 prostate 100% | SK-MEL-5 melanoma 99.2% | UACC-62 melanoma 90.2% | LOX IMVI melanoma 95.9% | SK-MEL-28 melanoma 93%

Cl.Fc1c[c-]c(-c2ccccn2)c(F)c1.[Pt].c1ccc([PH+](c2ccccc2)c2ccccc2[PH+](c2ccccc2)c2ccccc2)cc1
active: DU-145 prostate -98.9% | K-562 leukemia 0.976% | MALME-3M melanoma -83.8% | MDA-MB-231 breast -93.3% | RXF 393 renal -86.8% | SF-268 CNS -72.3% | SF-295 CNS -90.8% | SF-539 CNS -93.6% | UACC-257 melanoma -71.8% | M14 melanoma -72.5% | HCT-15 colon -83.8% | HT29 colon -63.3% | SNB-75 CNS -98.3% | SNB-19 CNS -94.9% | U251 CNS -87.8% | PC-3 prostate -86.6% | SK-MEL-5 melanoma -97.2% | UACC-62 melanoma -85.6% | LOX IMVI melanoma -92.6% | SK-MEL-28 melanoma -94.5%

CCCNCC(=O)Nc1ccc(C(=O)OC(C)(C)CC)cc1
inactive: DU-145 prostate 101% | K-562 leukemia 101% | MALME-3M melanoma 90.9% | MDA-MB-231 breast 102% | RXF 393 renal 116% | SF-268 CNS 99% | SF-295 CNS 103% | SF-539 CNS 108% | UACC-257 melanoma 105% | M14 melanoma 96.8% | HCT-15 colon 106% | HT29 colon 79.4% | SNB-75 CNS 104% | SNB-19 CNS 99.7% | U251 CNS 100% | PC-3 prostate 75.8% | SK-MEL-5 melanoma 98.2% | UACC-62 melanoma 96.3% | LOX IMVI melanoma 100% | SK-MEL-28 melanoma 112%

COc1ccc(/C=C2\C=C(c3ccccc3)N(CCc3ccccc3)C2=O)cc1OC
active: RXF 393 renal -3.29% | SNB-75 CNS -7.78% | LOX IMVI melanoma 2.28%
inactive: DU-145 prostate 69% | K-562 leukemia 47.6% | MALME-3M melanoma 39.3% | MDA-MB-231 breast 29.6% | SF-268 CNS 55.2% | SF-295 CNS 26.8% | SF-539 CNS 42.1% | UACC-257 melanoma 69.3% | M14 melanoma 51.5% | HCT-15 colon 60.9% | HT29 colon 38.6% | SNB-19 CNS 43.3% | U251 CNS 15.9% | PC-3 prostate 54.4% | SK-MEL-5 melanoma 38.5% | UACC-62 melanoma 54.5% | SK-MEL-28 melanoma 76.7%

CC(=O)Nc1nccs1
inactive: DU-145 prostate 107% | K-562 leukemia 110% | MALME-3M melanoma 76.8% | MDA-MB-231 breast 103% | RXF 393 renal 98.6% | SF-268 CNS 99.9% | SF-295 CNS 101% | SF-539 CNS 97% | UACC-257 melanoma 94.2% | M14 melanoma 112% | HCT-15 colon 98% | HT29 colon 101% | SNB-75 CNS 106% | SNB-19 CNS 96.3% | U251 CNS 98.9% | PC-3 prostate 96.1% | SK-MEL-5 melanoma 101% | UACC-62 melanoma 92.7% | LOX IMVI melanoma 94.8% | SK-MEL-28 melanoma 98.6%

COc1cc2cc(Oc3ccc(NC(=O)Nc4cc(C(F)(F)F)cc(C(F)(F)F)c4)cc3)c(C)nc2cc1OCCN1CCCCC1
active: DU-145 prostate -95% | K-562 leukemia -49.3% | MALME-3M melanoma -86.2% | MDA-MB-231 breast -97.3% | SF-268 CNS -49.3% | SF-295 CNS -81.8% | SF-539 CNS -94% | UACC-257 melanoma -47.4% | M14 melanoma -79.6% | HCT-15 colon -82.4% | HT29 colon -64.8% | SNB-75 CNS -97.7% | SNB-19 CNS -92.2% | U251 CNS -69.3% | PC-3 prostate -45.2% | SK-MEL-5 melanoma -49.9% | UACC-62 melanoma -84.9% | LOX IMVI melanoma -99.1% | SK-MEL-28 melanoma -95.5%
inactive: RXF 393 renal 31.8%

Cc1ccc(S(=O)(=O)Nc2sccc2-c2nc(-c3ccccc3)no2)cc1
inactive: DU-145 prostate 105% | K-562 leukemia 103% | MALME-3M melanoma 94.4% | MDA-MB-231 breast 101% | RXF 393 renal 96.1% | SF-268 CNS 92.4% | SF-295 CNS 99.3% | SF-539 CNS 95% | UACC-257 melanoma 89.3% | M14 melanoma 87.1% | HCT-15 colon 97.9% | HT29 colon 100% | SNB-75 CNS 84.4% | SNB-19 CNS 94.4% | U251 CNS 93.9% | PC-3 prostate 86.4% | SK-MEL-5 melanoma 98.6% | UACC-62 melanoma 79.1% | LOX IMVI melanoma 91% | SK-MEL-28 melanoma 92.9%

O=C1CCC(N2C(=O)c3cccc(NCCCC4CCN(CCNC(=O)c5cc6c(o5)C(=O)c5ccccc5C6=O)CC4)c3C2=O)C(=O)N1 (stereo not given)
active: DU-145 prostate -94.9% | K-562 leukemia 2.99% | MALME-3M melanoma -99.2% | MDA-MB-231 breast -25.2% | RXF 393 renal -52.9% | SF-268 CNS -32.7% | SF-295 CNS -95.2% | SF-539 CNS -99.1% | UACC-257 melanoma -85.5% | M14 melanoma -83.2% | HCT-15 colon -80.8% | HT29 colon 1.94% | SNB-75 CNS -99.2% | SNB-19 CNS -96% | U251 CNS -83.6% | PC-3 prostate 2.13% | SK-MEL-5 melanoma -99.4% | UACC-62 melanoma -96.2% | LOX IMVI melanoma -90.1% | SK-MEL-28 melanoma -6.88%

O=C(/C=C/C12c3ccccc3C(c3ccccc31)C1C(=O)NC(=O)C12)c1ccccc1 (stereo not given)
inactive: DU-145 prostate 19.4% | K-562 leukemia 13.5% | MALME-3M melanoma 47.5% | MDA-MB-231 breast 14% | SF-268 CNS 29.6% | SF-295 CNS 28.2% | SF-539 CNS 18.5% | UACC-257 melanoma 46.6% | M14 melanoma 19.6% | HCT-15 colon 20% | HT29 colon 18.3% | SNB-19 CNS 32.9% | U251 CNS 25.6% | PC-3 prostate 29.9% | SK-MEL-5 melanoma 28.8% | UACC-62 melanoma 36.3% | SK-MEL-28 melanoma 44.7%
active: RXF 393 renal -13.1% | SNB-75 CNS -2.11% | LOX IMVI melanoma 2.81%

N#Cc1c(N)n2c(nc1=Nc1ccc([N+](=O)[O-])cc1)sc1cc(Cl)ccc12
active: SF-295 CNS -4.01%
inactive: DU-145 prostate 107% | K-562 leukemia 74.4% | MALME-3M melanoma 90.6% | MDA-MB-231 breast 74.5% | RXF 393 renal 114% | SF-268 CNS 95.4% | SF-539 CNS 107% | UACC-257 melanoma 109% | M14 melanoma 105% | HCT-15 colon 95.9% | HT29 colon 99.2% | SNB-75 CNS 60.9% | SNB-19 CNS 95.7% | U251 CNS 85.8% | PC-3 prostate 81.8% | SK-MEL-5 melanoma 73% | UACC-62 melanoma 53.1% | LOX IMVI melanoma 79.4% | SK-MEL-28 melanoma 106%

CN1C[C@@H](c2ccc(Cl)cc2)[C@]2(NC(=S)N(c3ccc(F)c(Cl)c3)C2=O)[C@@]12C(=O)NC1C=CC(Cl)=C[C@H]12 (stereo not given in full)
inactive: DU-145 prostate 67.3% | K-562 leukemia 10.3% | MALME-3M melanoma 91.2% | MDA-MB-231 breast 31.6% | RXF 393 renal 21.3% | SF-268 CNS 54% | SF-295 CNS 46.8% | SF-539 CNS 73.5% | UACC-257 melanoma 65% | HCT-15 colon 48.5% | HT29 colon 33.4% | SNB-75 CNS 53.2% | SNB-19 CNS 47.2% | U251 CNS 59.9% | SK-MEL-5 melanoma 44.5% | UACC-62 melanoma 55.7% | LOX IMVI melanoma 43.5% | SK-MEL-28 melanoma 72.6%
active: M14 melanoma -31.2% | PC-3 prostate 8.42%

CCCCCCNCc1cc(C(C)(C)C)cc(CNCCCCCC)c1O
inactive: SF-295 CNS 29.4%
active: DU-145 prostate -78.7% | K-562 leukemia -48.8% | MALME-3M melanoma -73.2% | MDA-MB-231 breast -83.6% | RXF 393 renal -93.3% | SF-268 CNS 9.67% | SF-539 CNS -89.9% | UACC-257 melanoma -84.1% | M14 melanoma -88.6% | HCT-15 colon -59.6% | HT29 colon -86% | SNB-75 CNS -62.1% | SNB-19 CNS 9.11% | U251 CNS -88.4% | PC-3 prostate 6.77% | SK-MEL-5 melanoma -98.2% | UACC-62 melanoma -85.3% | LOX IMVI melanoma -88.8% | SK-MEL-28 melanoma -88.8%

Cc1cc(C(c2ccccc2)c2ccccc2)ccc1NS(=O)(=O)c1ccccc1
inactive: DU-145 prostate 102% | K-562 leukemia 65.1% | MALME-3M melanoma 130% | MDA-MB-231 breast 88.5% | RXF 393 renal 102% | SF-268 CNS 85.9% | SF-295 CNS 109% | SF-539 CNS 98.4% | UACC-257 melanoma 118% | M14 melanoma 108% | HCT-15 colon 96.3% | HT29 colon 89.3% | SNB-75 CNS 95.4% | SNB-19 CNS 101% | U251 CNS 94.6% | PC-3 prostate 83.6% | SK-MEL-5 melanoma 94.8% | UACC-62 melanoma 85.2% | LOX IMVI melanoma 87.7% | SK-MEL-28 melanoma 112%
